Among all 330,000 compounds or so, about 10,000 (3%) were called active.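 How the source made its calls: active means inhibition of at least 50% at 8 µM in the primary screen; inactive means the rest.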 What follows is part of a selection rich in actives, with near analogues and random picks from the rest.

The test deals with Protein Mdm4 (Homo sapiens) + E3 ubiquitin-protein ligase Mdm2 (Homo sapiens) (UniProt O15151+Q00987). As to the kind of experiment: disruptors of Mdm2/MdmX RING complex – cell-based, luminescence, split luciferase, SaOS-2, uHTS, primary screen (AID 485346). The settings on record: SaOS-2 split-luciferase Mdm2/MdmX complementation, at 8 µM, stronger effect = higher value.
Chain of Protein Mdm4 (Homo sapiens) + E3 ubiquitin-protein ligase Mdm2 (Homo sapiens) (O15151 whole entry, looked up): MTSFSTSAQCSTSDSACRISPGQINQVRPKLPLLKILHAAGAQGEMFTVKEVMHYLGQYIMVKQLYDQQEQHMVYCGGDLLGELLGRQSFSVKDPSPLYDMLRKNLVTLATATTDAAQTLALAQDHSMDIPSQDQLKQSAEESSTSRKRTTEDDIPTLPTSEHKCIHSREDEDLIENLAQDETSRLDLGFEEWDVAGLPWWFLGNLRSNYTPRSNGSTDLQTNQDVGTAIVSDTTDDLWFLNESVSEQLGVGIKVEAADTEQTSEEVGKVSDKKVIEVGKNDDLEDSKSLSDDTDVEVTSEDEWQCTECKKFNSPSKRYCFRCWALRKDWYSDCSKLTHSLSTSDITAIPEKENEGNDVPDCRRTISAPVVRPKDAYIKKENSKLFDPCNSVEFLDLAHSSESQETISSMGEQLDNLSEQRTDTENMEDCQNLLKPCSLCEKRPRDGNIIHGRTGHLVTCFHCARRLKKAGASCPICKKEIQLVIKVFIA
Chain of Protein Mdm4 (Homo sapiens) + E3 ubiquitin-protein ligase Mdm2 (Homo sapiens) (Q00987 whole entry, looked up): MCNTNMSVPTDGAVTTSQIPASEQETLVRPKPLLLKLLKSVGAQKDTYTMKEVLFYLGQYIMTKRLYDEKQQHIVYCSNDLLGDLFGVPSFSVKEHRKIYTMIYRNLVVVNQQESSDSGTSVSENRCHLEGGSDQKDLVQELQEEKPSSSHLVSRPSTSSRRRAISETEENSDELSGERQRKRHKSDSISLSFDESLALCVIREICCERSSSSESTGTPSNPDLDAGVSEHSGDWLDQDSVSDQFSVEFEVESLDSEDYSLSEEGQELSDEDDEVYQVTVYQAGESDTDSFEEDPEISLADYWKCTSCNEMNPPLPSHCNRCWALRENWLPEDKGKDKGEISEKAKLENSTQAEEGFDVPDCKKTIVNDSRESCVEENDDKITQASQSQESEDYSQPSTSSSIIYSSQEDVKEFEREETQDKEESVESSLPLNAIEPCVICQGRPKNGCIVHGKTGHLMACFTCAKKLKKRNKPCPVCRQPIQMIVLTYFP
Take `CCOC(=O)Cn1nnnc1C`: the inhibition (as a rule, the change of the read-out against control, counted positive when it falls) is 15.3% (inactive).

Consider `CCOc1cc(NC(=S)NCc2ccco2)c(OCC)cc1NC(=O)c1ccco1`, for which the inhibition is 9.15% (inactive).

Regarding `CCCCNC(=O)CSc1nc2n[nH]c(C)c2c(=N)n1-c1cccc(Cl)c1C`, the inhibition was -6.85% (inactive).

In the case of `COc1ccc(S(=O)(=O)N(CC(=O)NCc2ccco2)c2ccc(F)cc2)cc1`, the inhibition is 10.5% (inactive).

For `CCOC(=O)[C@H]1[C@H]2COc3ccc(OC)cc3[C@@H]2N2C(=O)c3ccc(F)cc3NC(=O)[C@@]12C`, the inhibition was 17.8% (inactive).

Regarding `COc1ccc(C(=O)NC(=S)NNC(=O)c2c(-c3ccccc3)noc2C)cc1`, the inhibition is 14.7% (inactive).

Take `Cc1ccc(-c2nn(C(C)(C)C)c3ncnc(N)c23)cc1`: the inhibition is 79% (active).

Turning to `COC(=O)c1ccc(C2CC(=O)Nc3cc(OC)c(OC)cc32)cc1` (configuration not stated), the inhibition was 7.38% (inactive).

For the compound `CC(=O)c1ccc(S(=O)(=O)N2CCN(c3nc4c(C)c(C)ccc4cc3C#N)CC2)cc1`, the inhibition is 32.9% (inactive).

With `CCCCCCc1ccc(O)cc1O`, the inhibition is 26.2% (inactive).

On to `O=C(NNC(=O)C1C2CCC(C2)C1C(=O)O)c1ccc(Cl)cc1` (configuration not stated), for which the inhibition is -14% (inactive).

In the case of `N#Cc1c(N)nc2c3c(sc(=N)c2c1N)NC(=O)CC3c1ccccc1Cl` (configuration not stated), the inhibition was 68.7% (active).

Take `CCN(CC(=O)Nc1ccc(OC)cc1)C(=O)CSCc1ccc(C)cc1`: the inhibition was 20.5% (inactive).

For `Cc1ccc(/C=C/C(=O)OCC(=O)Nc2cccnc2Cl)cc1`, the inhibition was 7.79% (inactive).

Turning to `Cc1ccc(OCCCC(=O)Nc2ccc3c(c2)OCCO3)cc1`, the inhibition was 17% (inactive).

On to `C=CCNCCCCOc1ccccc1`, for which the inhibition is -9.48% (inactive).

As for `Cc1cc(C(=O)NNC(=O)c2ccccc2O)c(C)o1`, the inhibition was 30% (inactive).

For the compound `Cc1ccc(O)c(NC(=S)NC(=O)COc2ccc(Br)cc2)c1`, the inhibition was -6.04% (inactive).

For the compound `Cc1cccc(OC(C)C(=O)N2CCc3ccccc3C2)c1` (configuration not stated), the inhibition was -5.47% (inactive).

As to `O=C(c1cc(=O)c2ccccc2o1)N1CCN(c2ccccc2)CC1`, the inhibition was 17.2% (inactive).

As for `COc1cc(NC(=O)c2ccccc2NS(=O)(=O)c2ccc(Cl)s2)cc(OC)c1`, the inhibition is 85.1% (active).

Regarding `Cc1ccc(S(=O)(=O)N2C[C@@H]3CCCC[C@@H]3[C@@H](C)[C@H]2c2cn(Cc3ccccc3)c3ccc(F)cc23)cc1`, the inhibition is 30% (inactive).

`O=C(NCCc1ccc(F)cc1)c1ccc(S(=O)(=O)N2CCCCC2)cc1`: the inhibition is 0.124% (inactive).

Turning to `CCOc1cc2[nH]c(=S)n(Cc3ccc(C(=O)NCCOC)cc3)c(=O)c2cc1OCC`, the inhibition is 19.2% (inactive).

For the compound `CCOc1ccc(S(=O)(=O)Nc2cccc(C(=O)NCC3(N4CCCCC4)CCCCC3)c2)cc1`, the inhibition was 66.6% (active).

For `COCCN(C(=O)C(C)C)c1nnc(-c2ccc(C(C)(C)C)cc2)s1`, the inhibition is -22.5% (inactive).

`Oc1c(CN2CCCC2)cc(COCc2ccccc2)c2cccnc12`: the inhibition is 75.7% (active).

(Values after PubChem BioAssay AID485346 (Sanford-Burnham Center for Chemical Genomics, 2010).)
